The panel holds about 83,000 compounds, 20% with a hit somewhere; the sample as a whole holds those more often.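 Growth was measured after 48 h exposure to one concentration of compound in 96-well plates. Values under 10 count as active.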 Activity calls are given as the source filed them.

The test system of the assay is SW-620 colon. The assay can be described thus: NCI-60 one-dose screen, 48 h (100 = growth as untreated, 0 = no growth, -100 = all killed). The note with it: 10 µM unless noted. The protocol:
Growth inhibition of the SW-620 human tumor cell line is measured as a screen for anti-cancer activity. Cells are grown in 96 well plates and exposed to the test compound for 48 hours. Compounds are tested at a single concentration, which is 10^-5 M for most compounds. The reported endpoint is percent growth (GI% or GIPRCNT), where numbers from 0 - 100% represent growth inhibition, and numbers from -100% - 0 represent cell death. For example, a value of 40 represents 60% growth inhibition. A value of 0 means no net growth occurred over the course of the experiment. A value of -40 indicates 40% of cells at the beginning of the experiment died by the end of the experiment. A value of -100 means all cells are dead at the end of the experiment.
NCI-60 Human Tumor Cell Lines Screen was performed using the standard one-dose NCI protocol, which is described in more detail at https://dtp.cancer.gov/discovery_development/nci-60/default.htm.
Compounds with GIPRCNT values below 10 were considered active. Activity score was based on GIPRCNT using the following formula: […]
Score is 0 for GIPRCNT values of 100 or above, 50 for GIPRCNT values of 0, and 100 for GIPRCNT values of -100.
Regarding `c1cnc2[nH]cc(-c3csc(-c4cn(CCCCN5CCCCC5)c5ccccc45)n3)c2c1`, the growth is 76.8% (inactive).
To `CCC1(C)CC(CCNCc2ccccc2O)(c2ccc(C)cc2)CCO1` (stereo not given) belongs 103% (inactive); to `COC(=O)CC[C@H](Cc1ccccc1)NC(=O)c1csc([C@@H](C[C@H](C(C)C)N(C)C(=O)[C@@H](NC(=O)[C@H]2CCCCN2C)C(C)C)OC(C)=O)n1`, 35.8% (inactive).
To `CC(=O)C(c1c(O)c2ccccc2oc1=O)c1cc(=O)oc2c1ccc1ccccc12` (stereo not given) belongs 99% (inactive).
As to `O=[N+]([O-])c1cnc[nH]1`, the growth was 104% (inactive).
Under `O=C(Nc1ccc(O)cc1)C(Cl)(Cl)Cl` stands 110% (inactive); under `C#C[C@]1(OC(=O)CCCCCC)CC[C@H]2[C@@H]3CCC4=CC(=O)CC[C@@H]4[C@H]3CC[C@@]21C`, 28.1% (inactive).
As to `COc1cccc(C=NC(Cc2cnc[nH]2)C(=O)O)c1O` (stereo not given), the growth was 102% (inactive).
Consider `CCC(C)(C)[C@H](NC(=O)[C@H]1CCCCN1C)C(=O)N(C)[C@H](C[C@@H](OC(C)=O)c1nc(C(=O)N[C@@H](Cc2ccccc2)C[C@H](C)C(=O)O)cs1)C(C)C`, for which the growth was 26.6% (inactive).
To `C=CCn1cc(C=C2C(=O)N(C)C(=O)N(C)C2=O)c2ccccc21` belongs 97.9% (inactive); to `O=C(Nc1ccc([As]=[As]c2ccc(NC(=O)c3ccccc3)cc2)cc1)c1ccccc1` (stereo not given), -67.3% (active); to `O=C1CCC2(O)[C@@H]3Cc4ccc(O)c5c4[C@]2(CCN3Cc2ccoc2)C1O5` (stereo not given in full), 102% (inactive).
To `COC(=O)[C@@]1(O)C[C@H]2O[C@]1(C)n1c3ccccc3c3c4c(c5c6ccccc6n2c5c31)C(=O)NC4` belongs -19.7% (active); to `CC(=O)OC1C(OC/C2=C/C3[C@@H](C(C)C)CC=C(C)[C@@H]3CC(OC(=O)/C=C/c3cn(C)cn3)[C@]3(C)C=C[C@@]2(O)O3)OCC(O)C1O` (stereo not given in full), 35.8% (inactive); to `CC1=C(CCCNS(C)(=O)=O)C2=C(C)C3(CC3)[C@@](C)(O)C(=O)C2=C1`, 83.3% (inactive).
For the compound `NC(=S)c1cn(C2OC(CO)C(O)C2O)c2ncnc(N)c12` (stereo not given), the growth is -27.6% (active).
Under `CN(C)C1C(=O)C(C(N)=O)=C(O)C2(O)C(=O)C3=C(O)c4c(O)cccc4C(C)(O)C3CC12.[Cl][Sb]([Cl])[Cl]` (stereo not given) stands 34.7% (inactive); under `O=NN1CCCc2cccc(O)c21`, 44.1% (inactive); under `O=C(CC1(O)C(=O)N(Cc2ccccc2)c2ccc(Br)cc21)c1ccc(C(=O)NCC2CCC3(CC2)OOC2(CCCCC2)OO3)cc1` (stereo not given), -16.5% (active).
To `O=C(O)C(O)C(O)C1[O][Sb]([c]2ccc([N+](=O)[O-])cc2)[O]C1CO` (stereo not given) belongs 103% (inactive); to `CCN(CCO)C(Cc1ccccc1)c1ccccc1` (stereo not given), 96.4% (inactive); to `CC(=O)O[C@@H]1CC[C@]2(C)[C@H]3CC[C@]4(C)C(=O)CC[C@H]4[C@@H]3C[C@@H]3SC(N)=N[C@@]32C1`, 44.1% (inactive).
To `CC(=O)OC1CCC2C3CCC4=C/C(=N/OC(=O)c5ccc(N(CCCl)CCCl)cc5)CCC4(C)C3CC(C)C12` (stereo not given) belongs 83.4% (inactive); to `O=C(O)CNC(=O)C(Cl)(Cl)Cl`, 94.8% (inactive).
For the compound `CN(C)CC(C(=O)Cc1ccccc1)c1ccccc1` (stereo not given), the growth was 20.6% (inactive).
With `COc1cc(NCCCN=C(N)N)c2ncccc2c1`, the growth is 92.8% (inactive).
As to `C/C(CC(C)(C)N1CC1)=N\NC(=O)Nc1cccc2ccccc12`, the growth was 52.3% (inactive).
Under `O=C(CCCC1CCCCC1)OCC(Cl)(Cl)Cl` stands 107% (inactive); under `Cc1ccc(S(=O)(=O)C(Cl)(Cl)Cl)cc1`, 99.3% (inactive); under `CCCCCCCC(=O)OCC(=O)[C@]1(O)Cc2c(O)c3c(c(O)c2[C@@H](OC2CC(N)C(O)C(C)O2)C1)C(=O)c1c(OC)cccc1C3=O` (stereo not given in full), -62.5% (active).
To `CC12CCC3C(CCC4=CC(=O)CCC43CF)C1CCC2=O` (stereo not given) belongs 126% (inactive).
Under `CCOC(=O)CCC(NC(=O)C(Cc1ccc(N(CCCl)CCCl)cc1)NC=O)C(=O)OCC` (stereo not given) stands 51.5% (inactive); under `O=C(CC1(O)C(=O)Nc2ccc(Br)cc21)c1ccc(C(=O)NCC2CCC3(CC2)OOC2(CCCCC2)OO3)cc1` (stereo not given), -12.5% (active); under `C/C(=C\c1ccn(-c2ccccc2N)n1)[C@@H]1C[C@@H]2O[C@]2(C)CCC[C@H](C)[C@H](O)[C@@H](C)C(=O)C(C)(C)[C@@H](O)CC(=O)O1`, 38.3% (inactive).
Consider `Cc1cnc(/C=C/C(=O)O)cc1-c1cc2c(cc1C)C(C)(C)CCC2(C)C`, for which the growth is 86.6% (inactive).
As for `O=C(CC1(O)C(=O)N(Cc2ccccc2)c2ccccc21)c1ccc(C(=O)NCC2CCC3(CC2)OOC2(CCCCC2)OO3)cc1` (stereo not given), the growth was 6.2% (active).
Under `CCC(O)(CN)c1ccccc1` (stereo not given) stands 100% (inactive); under `CN(C)C(=O)Oc1ccc(Br)cc1`, 109% (inactive); under `C[C@@]12CC[C@@H](O)C[C@@H]1CC[C@H]1[C@H]2CC[C@@]2(C)[C@H](c3ccc(=O)oc3)CC[C@@]12O`, -68.3% (active).
To `ClCCN(CCCl)c1ccc(OCc2ccccc2)cc1` belongs 60.9% (inactive).

These data come from PubChem BioAssay (NCI).
